Source: PubChem BioAssay AID588382 (National Center for Advancing Translational Sciences (NCATS), 2011)
About 150 (12%) of roughly 1,300 compounds were called active. About 30% were inconclusive and are not listed. Calls follow the shape of the dose curve; as a rule, active = well fitted cell-killing curve with a large enough effect; inconclusive = small, poorly fitted or top-dose-only effect, or effect the other way; inactive = flat fitted curve, though single readings scatter. The list comes from a sample in which actives are over-represented; it also holds similar structures and randomly drawn compounds. Entries that show only a call come without a potency.

Experiment: qHTS of small molecules that selectively kill Giardia lamblia: Hit Validation in HepG2 cytotox;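 also: compound exposure lasted overnight at 37 deg C; nearly all actives have a fitted effect of over 55% in size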
Conditions: cell viability; Potency: HepG2 cytotoxicity; series mostly up to 38.3 µM
Procedure, shortened: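 Counterscreen cytotoxicity: ATPLite luminescence (15 min, room temperature) measured in HepG2 cells exposed overnight at 37 deg C to pin-transferred compound (23 nL) after overnight pre-incubation.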
Potency is read from the fitted curve at half-maximal effect.

Row | Compound | Potency
1 | O=C(COc1cccnc1[N+](=O)[O-])NCCc1ccc(Cl)cc1Cl | inactive
2 | COc1ccc(C(=O)C(C)OC(=O)CNC(=O)c2ccco2)cc1 (centres undefined) | inactive
3 | Cc1ccccc1C(=O)N/N=C/c1ccc([N+](=O)[O-])s1 | 18.5 µM (active)
4 | O=[N+]([O-])c1cc(S(=O)(=O)Nc2cccc(Cl)c2)ccc1N/N=C/c1ccc(N2CCOCC2)cc1 | inactive
5 | O=C(Cc1ccc(Cl)cc1)Nc1ncc([N+](=O)[O-])s1 | inactive
6 | CC/C=C1/N=C2C(=O)N(C)C(=O)N=C2N(C)N1 | 3.29 µM (active)
7 | C[C@@H]1CN([C@@H](C)CO)C(=O)c2cccc(NS(=O)(=O)c3cccs3)c2O[C@H]1CN(C)Cc1ccc(C(F)(F)F)cc1 | inactive
8 | CC(Oc1ccccc1)C(=O)Nc1nnc(S(=O)(=O)N2CCCCCC2)s1 (centres undefined) | inactive
9 | Cc1cc(=O)oc2cc(O)c(N=Nc3ccccc3)cc12 | inactive
10 | O=C(N/N=C/c1ccc([N+](=O)[O-])o1)C1CC1 | inactive
11 | COc1ccc(-n2nc([N+](=O)[O-])c(=NCCc3ccc(Cl)cc3)n2O)cc1 | inactive
12 | Cc1cc(-c2ccc(C)c(S(=O)(=O)N3CCN(c4ccc([N+](=O)[O-])cc4)CC3)c2)on1 | inactive
13 | O=C(Nc1ccc(F)cc1)C1CCN(C(=O)c2ccc([N+](=O)[O-])cc2)CC1 | inactive
14 | O=c1c(-c2cccc([N+](=O)[O-])c2)[n+]([O-])c2ccccc2n1O | inactive
15 | Cc1cc(C(=O)N/N=C/c2ccc(O)c([N+](=O)[O-])c2)n[nH]1 | inactive
16 | Cc1ncc([N+](=O)[O-])n1CCOC(=O)C12CC3CC(CC(C3)C1)C2 | inactive
17 | O=[N+]([O-])c1ncn(Cc2c(Cl)cccc2Cl)n1 | inactive
18 | [O-][n+]1c2cc(C(F)(F)F)ccc2c2n1CCN=C2c1ccc(Cl)cc1 | inactive
19 | FC(F)(F)c1ccc2c(c1)N1CCCC1CN2 (centres undefined) | inactive
20 | O=C(NNC(=O)c1cc(-c2ccncc2)nc2ccccc12)c1ccccc1O | inactive

Row | Compound | Potency
21 | Cc1ccc(NC(=S)NNc2ccc([N+](=O)[O-])cc2S(=O)(=O)Nc2ccccc2C(=O)O)cc1C | inactive
22 | C/C(=N\NC(=O)COc1ccc(C)cc1Br)c1cc([N+](=O)[O-])cs1 | inactive
23 | O=[n+]1c2c(n([O-])c3cc(Br)ccc31)CCCC2 | inactive
24 | CNc1nnc(-c2ccc(N(C)C)cc2)s1 | 4.14 µM (active)
25 | O=c1[nH]c(=O)c2cc([N+](=O)[O-])cc([N+](=O)[O-])c2[nH]1 | inactive
26 | CN(C(=O)CN1CCN(c2ccc([N+](=O)[O-])cn2)CC1)c1ccccc1 | inactive
27 | CC1CCCCC1NC(=O)COc1cccnc1[N+](=O)[O-] (centres undefined) | inactive
28 | CC1CCc2c(sc(NC(=O)Cn3cnc([N+](=O)[O-])n3)c2C(N)=O)C1 (centres undefined) | inactive
29 | O=C(Nc1ccc(N2CCN(C(=O)c3ccccc3)CC2)cc1)c1ccc([N+](=O)[O-])o1 | 4.65 µM (active)
30 | Cc1cc(=S)nc(-c2ccccn2)[nH]1 | inactive
31 | COc1ccc2c(c1)C1OCCC1C(c1ccco1)N2 (centres undefined) | 10.4 µM (active)
32 | Cc1cc(C)cc(N=c2c([N+](=O)[O-])nn(-c3ccc4c(c3)OCCO4)n2O)c1 | inactive
33 | Cc1cc(C)cc(Oc2ccc(NC(=O)C3CC=CCC3C(=O)O)cc2)c1 (centres undefined) | inactive
34 | O=C(Nc1nnc(C2=COCCO2)o1)c1cccc(F)c1 | inactive
35 | O=C(NN1C(=O)c2ccccc2NC1c1ccc([N+](=O)[O-])o1)c1ccccc1 (centres undefined) | inactive
36 | COc1ccc(CNC(=O)COc2cccnc2[N+](=O)[O-])cc1OC | inactive
37 | COc1ccc(S(=O)(=O)N2CCN(C(=O)c3ccc([N+](=O)[O-])o3)CC2)cc1 | inactive
38 | O=c1c([N+](=O)[O-])cccn1Cc1ccc(F)cc1Cl | inactive
39 | Cc1cccc(NC(=O)c2ccc([N+](=O)[O-])s2)c1C | inactive
40 | Cc1ncc(CO)c(/C=N/NC(=O)c2cc3c(s2)CCCC3)c1O | 2.07 µM (active)

Row | Compound | Potency
41 | CCS(=O)(=O)CCn1c([N+](=O)[O-])cnc1C | inactive
42 | COc1ccccc1NC(=O)COc1cccnc1[N+](=O)[O-] | inactive
43 | Cc1ccc(S(=O)(=O)N2CCN(C(=O)COc3ccc(C)nc3[N+](=O)[O-])CC2)c(C)c1 | inactive
44 | O=C(CSc1nnc(NC(=O)c2ccccc2)s1)NCc1ccco1 | 2.07 µM (active)
45 | O=C(Nc1nccs1)c1cc([N+](=O)[O-])ccc1Cl | inactive
46 | Cc1cc(N)ccc1N=Nc1c(C)n(C)n(-c2ccccc2)c1=O | inactive
47 | O=[N+]([O-])c1ncc(Br)cc1Nc1ccccc1 | inactive
48 | CCC(=O)N1CCN(c2ccccc2NC(=O)c2ccc([N+](=O)[O-])o2)CC1 | inactive
49 | Cc1ncc([N+](=O)[O-])n1CCOC(=O)Nc1ccc([N+](=O)[O-])cc1 | inactive
50 | Cc1ncc([N+](=O)[O-])n1CCOC(=O)NC(Nc1ccc(F)cc1)C(Cl)(Cl)Cl (centres undefined) | inactive
51 | COc1ccc2c(c1)[n+](=O)c(C(C)=O)c(C)n2[O-] | inactive
52 | COc1cc(/C=C2\SC(=O)N(Cc3ccc(F)cc3)C2=O)cc([N+](=O)[O-])c1O | inactive
53 | O=C(CSc1ccsc1[N+](=O)[O-])NCCc1ccccc1 | inactive
54 | CC(=O)N1CCN(c2ccc(NC(=O)c3ccc([N+](=O)[O-])o3)cc2Cl)CC1 | 9.27 µM (active)
55 | CCN(CCCNC(=O)c1nn(C)c2c1CS(=O)(=O)c1ccccc1-2)Cc1ccccc1 | inactive
56 | CCCOC(=O)/C(=C\c1ccc([N+](=O)[O-])o1)NC(=O)c1ccccc1 | inactive
57 | CCOc1cc([N+](=O)[O-])cc(/C=C2/NC(=O)N(Cc3ccccc3F)C2=O)c1O | inactive
58 | CCOC(=O)N/N=C\c1ccc([N+](=O)[O-])o1 | inactive
59 | Cc1oc2cc(O)ccc2c(=O)c1Oc1ccccc1Br | inactive
